In the OligoGym collection:

How the values were obtained:
Assay in all cases: pooled miR-30 sensor sort-seq; sequence = guide strand
Details in all cases: shRNA
ALG3 = biological target: ALG3
ALOX12B = biological target: ALOX12B
ALDH9A1 = biological target: ALDH9A1
ALG10B = biological target: ALG10B
AP3B1 = biological target: AP3B1
APOBEC3A = biological target: APOBEC3A
ARHGAP30 = biological target: ARHGAP30
ARPC4 = biological target: ARPC4
ASCC1 = biological target: ASCC1
ASB15 = biological target: ASB15
ASCL1 = biological target: ASCL1
Also: reference of the scale not given here.

ATGTACACGAAACCAGCTGGGT
sensor-assay potency score (higher = more potent) (ALG3): -1.42

TACTGGTACCCAAAGAAGGTGT
sensor-assay potency score (higher = more potent) (ALOX12B): -0.741

TCTCATGTAATATCCATCCTTT
sensor-assay potency score (higher = more potent) (ALDH9A1): -0.314

AAGAGCAGCACATTCATCTTCA
sensor-assay potency score (higher = more potent) (ALG3): 0.161

TGCACATAGTTGCAGTACCAAG
sensor-assay potency score (higher = more potent) (ALOX12B): -2.04

TAAAGTGTTGGAAATACTGCTA
sensor-assay potency score (higher = more potent) (ALG10B): -0.0567

TATAGTGACATATCGGATCAGC
sensor-assay potency score (higher = more potent) (ALOX12B): -0.0361

TAAAGATGTACACGAAACCAGC
sensor-assay potency score (higher = more potent) (ALG3): -1.12

TGATCTGGACGGTGTATCGGGT
sensor-assay potency score (higher = more potent) (ALOX12B): -0.615

TTGCTTTAGATCTTCATTCTTC
sensor-assay potency score (higher = more potent) (AP3B1): 0.267

TTAAATTCATCGTAGGTCATGA
sensor-assay potency score (higher = more potent) (APOBEC3A): 0.00462

TTCGTAGCACAGGTAGGTCTTA
sensor-assay potency score (higher = more potent) (APOBEC3A): -0.473

TTATTCTGAGACATTGACCTTC
sensor-assay potency score (higher = more potent) (ARHGAP30): 0.266

TGTAACAGGAGCTCTTTGCTAC
sensor-assay potency score (higher = more potent) (ARPC4): -0.241

TTCTTCATGTTGATAGGTCTGT
sensor-assay potency score (higher = more potent) (ASCC1): 1.07

TAGAAGTTCTCAAACAACTTTA
sensor-assay potency score (higher = more potent) (ASCC1): -0.0661

TTTCACAGCAATCAGAAGGGGG
sensor-assay potency score (higher = more potent) (ASB15): -0.119

TACTCATCTTCTTGTTGGCCGC
sensor-assay potency score (higher = more potent) (ASCL1): -0.58

TTGACCAACTTGACGCGGTTGC
sensor-assay potency score (higher = more potent) (ASCL1): 0.134

TGTGTTTGTACATCTGCTCTGT
sensor-assay potency score (higher = more potent) (ARPC4): 0.568

TTTGCTACTCCTGACTTCCACT
sensor-assay potency score (higher = more potent) (ARPC4): -1.07

TTCACAGCAATGCTGACCCGGA
sensor-assay potency score (higher = more potent) (ARPC4): -0.48

TAGCATCTCACATGTCTGCTGG
sensor-assay potency score (higher = more potent) (ASCC1): 0.184

TATGTATCTTTGAATAGCTGGT
sensor-assay potency score (higher = more potent) (ASB15): -0.171

TTTGCAGCGCATCAGTTCGGGC
sensor-assay potency score (higher = more potent) (ASCL1): -1.5

TGTTTGTACATCTGCTCTGTGT
sensor-assay potency score (higher = more potent) (ARPC4): -0.895

TGTCGTTCCACAACCTGGGAGG
sensor-assay potency score (higher = more potent) (ARPC4): -0.878

TGTCGCTTGACTTGCTTGGGCG
sensor-assay potency score (higher = more potent) (ASCL1): -1.29

TATGCTTATAGAGCAAGCTGGG
sensor-assay potency score (higher = more potent) (ASCC1): -1

TTTATTACACAAGATGTCCATC
sensor-assay potency score (higher = more potent) (ASB15): -0.601
